About 7,900 targets were measured; listed, in parts, are those with a hit and a random draw of the rest. About 0.6% of all pairs of compound and target were hits.
Columns and labels:
Assay in all cases: log2 fold change, soluble protein after heating vs DMSO (PISA); higher = thermal stabilisation; K562 cells, 10 uM, 30 min; active = over 0.2 and 3.5 SD of the protein, either way, in both replicates (recomputed)
[1] = compound: COC1=CC=C(C=C1)CN2C=CC3=C2C=C(C=C3)C(=O)NO
Outline: (§1)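 K562 cells at 2×10^6 cells/mL were treated for 30 min with 10 μM compound, and aliquots were heated for 3 min over 48°C-58°C before pooling. Extraction used PBS with 0.5% NP-40 at 4°C, and soluble protein was the supernatant after 21,000xg for 90 min, measured by TMTpro 16plex LC-MS/MS with channel sums equalised. Thermal stability values, relative to control samples and from duplicates, are log2 fold changes.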

filanesib = compound: CON(C)C(=O)N1N=C(c2cc(F)ccc2F)S[C@@]1(CCCN)c1ccccc1 [filanesib]
Outline: as §1

zotarolimus = compound: CO[C@H]1C[C@@H]2CC[C@@H](C)[C@@](O)(O2)C(=O)C(=O)N2CCCC[C@H]2C(=O)O[C@H]([C@H](C)C[C@@H]2CC[C@H](n3cnnn3)[C@H](OC)C2)CC(=O)[C@H](C)/C=C(\C)[C@@H](O)[C@@H](OC)C(=O)[C@H](C)C[C@H](C)/C=C/C=C/C=C/1C [zotarolimus]
Outline: as §1

idasanutlin = compound: COc1cc(C(=O)O)ccc1NC(=O)[C@@H]1N[C@@H](CC(C)(C)C)[C@](C#N)(c2ccc(Cl)cc2F)[C@H]1c1cccc(Cl)c1F [idasanutlin]
Outline: as §1

alisertib = compound: COc1cc(Nc2ncc3c(n2)-c2ccc(Cl)cc2C(c2c(F)cccc2OC)=NC3)ccc1C(=O)O [alisertib]
Outline: as §1

[2] = compound: COc1cc2nc(-c3cc(F)ccc3O)nc(N[C@@H]3CNC[C@H]3C(C)(C)O)c2cc1OC
Outline: as §1

gefitinib = compound: COc1cc2ncnc(Nc3ccc(F)c(Cl)c3)c2cc1OCCCN1CCOCC1 [gefitinib]
Outline: as §1

[3] = compound: COc1cccc2cc(-c3nc([C@H]4CC[C@H](C(=O)O)CC4)n4ncnc(N)c34)[nH]c12
Outline: as §1

lapatinib = compound: CS(=O)(=O)CCNCc1ccc(-c2ccc3ncnc(Nc4ccc(OCc5cccc(F)c5)c(Cl)c4)c3c2)o1 [lapatinib]
Outline: as §1

pictilisib = compound: CS(=O)(=O)N1CCN(Cc2cc3nc(-c4cccc5[nH]ncc45)nc(N4CCOCC4)c3s2)CC1 [pictilisib]
Outline: as §1

[4] = compound: CS(=O)(=O)c1ccc(-c2cnc(N)c(C(=O)Nc3ccccc3)n2)cc1
Outline: as §1

crizotinib = compound: C[C@@H](Oc1cc(-c2cnn(C3CCNCC3)c2)cnc1N)c1c(Cl)ccc(F)c1Cl [crizotinib]
Outline: as §1

[5] = compound: C[C@@H]1COCCN1C2=NC(=NC(=C2)C3(CC3)S(=O)(=O)C)C4=C5C=CNC5=CC=C4
Outline: as §1

[6] = compound: C[C@H](C1=CC=C(C=C1)C(=O)NC2=C3C=CNC3=NC=C2)N
Outline: as §1

duvelisib = compound: C[C@H](Nc1ncnc2nc[nH]c12)c1cc2cccc(Cl)c2c(=O)n1-c1ccccc1 [duvelisib]
Outline: as §1

gandotinib = compound: Cc1cc(Nc2cc(CN3CCOCC3)c3nc(C)c(Cc4ccc(Cl)cc4F)n3n2)n[nH]1 [gandotinib]
Outline: as §1

tozasertib = compound: Cc1cc(Nc2cc(N3CCN(C)CC3)nc(Sc3ccc(NC(=O)C4CC4)cc3)n2)n[nH]1 [tozasertib]
Outline: as §1

[7] = compound: Cc1cc(SCc2sc(-c3ccc(C(F)(F)F)cc3)nc2C)ccc1OCC(=O)O
Outline: as §1

doramapimod = compound: Cc1ccc(-n2nc(C(C)(C)C)cc2NC(=O)Nc2ccc(OCCN3CCOCC3)c3ccccc23)cc1 [doramapimod]
Outline: as §1

ispinesib = compound: Cc1ccc(C(=O)N(CCCN)[C@@H](c2nc3cc(Cl)ccc3c(=O)n2Cc2ccccc2)C(C)C)cc1 [ispinesib]
Outline: as §1

Measured: log2 fold change

TBC1D9B (UniProt Q66K14)
UniProt Q66K14, sequence (Q66K14 whole entry, looked up): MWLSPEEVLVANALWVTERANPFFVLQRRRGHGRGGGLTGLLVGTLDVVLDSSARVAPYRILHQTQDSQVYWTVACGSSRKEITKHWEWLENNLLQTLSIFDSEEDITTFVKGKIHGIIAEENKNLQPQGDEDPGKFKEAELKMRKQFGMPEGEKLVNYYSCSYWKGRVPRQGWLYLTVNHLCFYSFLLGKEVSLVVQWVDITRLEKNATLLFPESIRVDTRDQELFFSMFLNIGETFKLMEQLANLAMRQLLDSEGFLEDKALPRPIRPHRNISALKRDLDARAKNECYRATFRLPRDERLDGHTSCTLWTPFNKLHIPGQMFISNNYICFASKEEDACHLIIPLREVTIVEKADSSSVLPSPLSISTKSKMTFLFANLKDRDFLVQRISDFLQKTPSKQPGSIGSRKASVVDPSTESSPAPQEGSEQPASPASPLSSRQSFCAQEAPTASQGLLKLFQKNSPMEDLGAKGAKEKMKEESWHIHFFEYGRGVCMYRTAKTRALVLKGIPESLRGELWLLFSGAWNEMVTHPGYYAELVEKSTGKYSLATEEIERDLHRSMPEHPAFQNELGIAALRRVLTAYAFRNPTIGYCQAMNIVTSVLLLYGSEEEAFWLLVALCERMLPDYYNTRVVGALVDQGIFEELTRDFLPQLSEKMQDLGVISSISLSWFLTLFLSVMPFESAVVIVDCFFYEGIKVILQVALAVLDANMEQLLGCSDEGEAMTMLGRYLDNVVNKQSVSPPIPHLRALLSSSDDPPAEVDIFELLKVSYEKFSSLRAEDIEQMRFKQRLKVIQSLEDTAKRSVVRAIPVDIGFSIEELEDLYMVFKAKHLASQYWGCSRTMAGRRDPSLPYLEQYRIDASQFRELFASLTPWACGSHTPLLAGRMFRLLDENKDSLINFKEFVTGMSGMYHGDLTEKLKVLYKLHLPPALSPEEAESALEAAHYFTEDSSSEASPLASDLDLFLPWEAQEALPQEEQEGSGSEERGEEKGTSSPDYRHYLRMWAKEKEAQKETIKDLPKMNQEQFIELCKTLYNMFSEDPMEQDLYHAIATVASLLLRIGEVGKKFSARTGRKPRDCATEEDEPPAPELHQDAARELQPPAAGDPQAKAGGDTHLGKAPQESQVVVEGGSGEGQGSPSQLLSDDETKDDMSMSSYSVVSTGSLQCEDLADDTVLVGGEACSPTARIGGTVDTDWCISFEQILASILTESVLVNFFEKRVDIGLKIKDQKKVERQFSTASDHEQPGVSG
inactive: [1] -0.037 | filanesib 0.151 | zotarolimus 0.042 | idasanutlin -0.003 | alisertib 0.03 | [2] -0.026 | gefitinib -0.072 | [3] 0.03 | lapatinib -0.031 | pictilisib 0.068 | [4] 0.041 | crizotinib -0.084 | [5] 0.016 | [6] 0.008 | duvelisib 0.01 | gandotinib 0.024 | tozasertib 0.055 | [7] 0.072 | doramapimod 0.007 | ispinesib -0.127

SLC27A1 (UniProt Q6PCB7)
UniProt Q6PCB7, sequence (Q6PCB7 whole entry, looked up): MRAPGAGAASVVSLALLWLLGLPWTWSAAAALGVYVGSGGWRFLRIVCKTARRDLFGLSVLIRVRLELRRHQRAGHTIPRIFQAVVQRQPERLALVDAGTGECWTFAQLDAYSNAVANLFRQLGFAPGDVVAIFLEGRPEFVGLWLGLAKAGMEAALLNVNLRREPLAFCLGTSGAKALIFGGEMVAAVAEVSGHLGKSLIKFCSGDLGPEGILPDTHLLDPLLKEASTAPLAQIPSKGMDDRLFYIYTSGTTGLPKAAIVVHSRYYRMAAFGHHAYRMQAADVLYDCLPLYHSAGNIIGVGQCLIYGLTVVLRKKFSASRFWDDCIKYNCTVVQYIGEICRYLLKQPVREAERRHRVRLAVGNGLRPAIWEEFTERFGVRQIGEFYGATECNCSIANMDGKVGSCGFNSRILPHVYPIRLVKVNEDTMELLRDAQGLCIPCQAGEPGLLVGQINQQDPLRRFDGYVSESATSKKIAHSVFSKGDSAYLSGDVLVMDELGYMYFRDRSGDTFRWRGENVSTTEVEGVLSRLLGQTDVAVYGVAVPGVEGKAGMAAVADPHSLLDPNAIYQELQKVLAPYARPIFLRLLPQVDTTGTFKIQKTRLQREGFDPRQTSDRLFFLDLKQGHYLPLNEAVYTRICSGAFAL
inactive: [1] -0.263 | filanesib 0.118 | zotarolimus 0.064 | idasanutlin -0.038 | alisertib 0.004 | [2] 0.069 | gefitinib 0.016 | [3] -0.031 | lapatinib 0.014 | [4] 0.116 | crizotinib 0.123 | [5] 0.016 | [6] -0.099 | duvelisib 0.05 | tozasertib -0.084 | [7] 0.112 | doramapimod 0.062 | ispinesib 0.06

TIMM21 (UniProt Q9BVV7)
UniProt Q9BVV7, sequence (Q9BVV7 whole entry, looked up): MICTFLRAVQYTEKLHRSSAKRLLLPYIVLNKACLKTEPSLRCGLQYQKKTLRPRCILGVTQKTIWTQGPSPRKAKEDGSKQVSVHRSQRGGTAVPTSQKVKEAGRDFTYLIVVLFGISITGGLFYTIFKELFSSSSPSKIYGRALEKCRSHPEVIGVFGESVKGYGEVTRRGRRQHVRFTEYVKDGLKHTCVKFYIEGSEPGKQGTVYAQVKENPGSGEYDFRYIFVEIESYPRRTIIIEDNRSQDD
inactive: [1] -0.038 | filanesib -0.171 | zotarolimus 0.03 | idasanutlin -0.078 | alisertib 0.054 | [2] -0.205 | gefitinib -0.006 | [3] 0.01 | lapatinib -0.008 | pictilisib 0.055 | [4] 0.02 | crizotinib -0.01 | [5] 0.042 | [6] -0.029 | duvelisib 0.009 | gandotinib 0.04 | tozasertib 0.017 | [7] 0.033 | doramapimod 0.02 | ispinesib -0.229

From the supplement of paper PMC10849652
